Test results taken from PubChem BioAssay AID1159580 (chemical genetic matrix, 2015).
About 2,000 (36%) of roughly 5,500 compounds were called active. Inconclusive results (about 18%) are left out. Cut-off read from the data, not from the text of the source: active = normalized growth mostly below about 0.91 (no sharp cut-off); inconclusive = no clear call, values can overlap the other calls; inactive = mostly above about 0.92. The list shows a part of the results.

Test: chemical genetic growth profiling, strain panel (AID 1159580);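 note: tested at 20 µM; growth read once vehicle control cultures reached saturation at 30 °C; 1 = growth at the plate median or of vehicle wells; lower values mean less growth of the strain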
Settings: S. cerevisiae deletion strains, growth OD

Measured: normalized growth

O=c1c2ccccc2oc2ccccc12
inactive: locus YAL021C, strain ccr4, stronger effect = lower value 0.938 | locus YAL026C, strain drs2, stronger effect = lower value 0.912 | locus YAL030W, strain snc1, stronger effect = lower value 0.948 | locus YBL061C, strain skt5, stronger effect = lower value 0.922 | locus YBR023C, strain chs3, stronger effect = lower value 0.916 | locus YBR171W, strain sec66, stronger effect = lower value 0.897 | locus YCL069W, strain vba3, stronger effect = lower value 0.961 | locus YCR088W, strain abp1, stronger effect = lower value 0.964 | locus YDL005C, strain med2, stronger effect = lower value 0.946 | locus YDL040C, strain nat1, stronger effect = lower value 0.946 | locus YDR001C, strain nth1, stronger effect = lower value 0.953 | locus YDR069C, strain doa4, stronger effect = lower value 0.927 | locus YDR159W, strain sac3, stronger effect = lower value 0.989 | locus YDR297W, strain sur2, stronger effect = lower value 0.945 | locus YDR334W, strain swr1, stronger effect = lower value 0.929 | locus YDR335W, strain msn5, stronger effect = lower value 0.946 | locus YEL037C, strain rad23, stronger effect = lower value 0.944 | locus YER015W, strain faa2, stronger effect = lower value 0.954 | locus YER016W, strain bim1, stronger effect = lower value 0.95 | locus YER111C, strain swi4, stronger effect = lower value 0.937 | locus YFR010W, strain ubp6, stronger effect = lower value 0.915 | locus YGL167C, strain pmr1, stronger effect = lower value 0.931 | locus YGL173C, strain kem1, stronger effect = lower value 0.907 | locus YGL227W, strain vid30, stronger effect = lower value 0.95 | locus YHR027C, strain rpn1, stronger effect = lower value 0.944 | locus YJL092W, strain hpr5, stronger effect = lower value 0.945 | locus YJL115W, strain asf1, stronger effect = lower value 0.953 | locus YJL129C, strain trk1, stronger effect = lower value 0.976 | locus YJL154C, strain vps35, stronger effect = lower value 0.964 | locus YJL187C, strain SWE1, stronger effect = lower value 0.935 | locus YKR026C, strain gcn3, stronger effect = lower value 0.949 | locus YKR091W, strain srl3, stronger effect = lower value 0.956 | locus YLL026W, stronger effect = lower value 0.951 | locus YLL041C, strain sdh2, stronger effect = lower value 0.952 | locus YLR027C, strain aat2, stronger effect = lower value 0.932 | locus YLR113W, strain HOG1, stronger effect = lower value 0.941 | locus YLR258W, strain gsy2, stronger effect = lower value 0.916 | locus YLR342W, strain FKS1, stronger effect = lower value 0.963 | locus YLR357W, strain rsc2, stronger effect = lower value 1.06 | locus YLR370C, strain arc18, stronger effect = lower value 0.952 | locus YLR384C, strain iki3, stronger effect = lower value 0.921 | locus YML120C, strain ndi1, stronger effect = lower value 0.915 | locus YMR058W, strain fet3, stronger effect = lower value 0.918 | locus YMR125W, strain sto1, stronger effect = lower value 0.918 | locus YMR129W, stronger effect = lower value 0.946 | locus YMR205C, strain PFK2, stronger effect = lower value 0.913 | locus YMR231W, strain pep5, stronger effect = lower value 0.947 | locus YNL183C, strain NPR1, stronger effect = lower value 0.841 | locus YNL209W, strain ssb2, stronger effect = lower value 0.93 | locus YNL322C, strain KRE1 (second series), stronger effect = lower value 0.965 | locus YNR049C, strain mso1, stronger effect = lower value 0.961 | locus YOR070C, strain gyp1, stronger effect = lower value 0.934 | locus YOR080W, strain dia2, stronger effect = lower value 0.966 | locus YOR106W, strain vam3, stronger effect = lower value 0.88 | locus YOR265W, strain rbl2, stronger effect = lower value 0.936 | locus YPL240C, strain hsp82, stronger effect = lower value 0.969 | locus YPL256C, strain CLN2, stronger effect = lower value 0.876
active: locus YBR009C, strain hhf1, stronger effect = lower value 0.854 | locus YBR231C, strain swc5, stronger effect = lower value 0.858 | locus YBR279W, strain paf1, stronger effect = lower value 0.922 | locus YCL011C, strain gbp2, stronger effect = lower value 0.907 | locus YCL016C, strain dcc1, stronger effect = lower value 0.869 | locus YCL061C, strain MRC1, stronger effect = lower value 0.917 | locus YDR137W, strain rgp1, stronger effect = lower value 0.794 | locus YDR195W, strain ref2 1.33 [resistant] | locus YDR392W, strain spt3, stronger effect = lower value 0.495 | locus YEL003W, strain gim4, stronger effect = lower value 0.906 | locus YEL061C, strain CIN8 (second series), stronger effect = lower value 0.879 | locus YER155C, strain BEM2 (second series), stronger effect = lower value 0.386 | locus YGL240W, strain doc1, stronger effect = lower value 0.84 | locus YGL253W, strain hxk2, stronger effect = lower value 0.859 | locus YHR013C, strain ard1, stronger effect = lower value 0.738 | locus YHR030C, strain SLT2, stronger effect = lower value 0.813 | locus YHR079C, strain IRE1, stronger effect = lower value 0.822 | locus YHR142W, strain chs7, stronger effect = lower value 0.766 | locus YJL095W, strain BCK1 (second series), stronger effect = lower value 0.853 | locus YJL095W, strain BCK1, stronger effect = lower value 0.857 | locus YJL164C, strain tpk1, stronger effect = lower value 0.891 | locus YJL166W, strain qcr8, stronger effect = lower value 0.879 | locus YJR066W, strain TOR1, stronger effect = lower value 0.8 | locus YKL160W, strain elf1, stronger effect = lower value 0.879 | locus YLL001W, strain dnm1, stronger effect = lower value 0.884 | locus YLR221C, strain rsa3, stronger effect = lower value 0.87 | locus YLR262C, strain YPT6 (second series), stronger effect = lower value 0.769 | locus YLR320W, strain mms22, stronger effect = lower value 0.697 | locus YNL071W, strain lat1, stronger effect = lower value 0.737 | locus YNL248C, strain rpa49, stronger effect = lower value 0.511 | locus YOR001W, strain rrp6, stronger effect = lower value 0.88 | locus YOR083W, strain WHI5, stronger effect = lower value 0.814 | locus YOR231W, strain MKK1, stronger effect = lower value 0.836 | locus YOR270C, strain vph1, stronger effect = lower value 0.611 | locus YOR290C, strain snf2, stronger effect = lower value 0.792 | locus YPL051W, strain arl3, stronger effect = lower value 0.859 | locus YPL078C, strain atp4, stronger effect = lower value 0.842 | locus YPL106C, strain sse1, stronger effect = lower value 0.759
